Test results reported in PubChem BioAssay AID602340 (Broad Institute, 2012).
Among all 330,000 compounds or so, about 2,600 (0.79%) were called active. The full list was thinned out, with actives kept by preference. Unmarked numbers belong to inactive results.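 How the source made its calls: active means mean ATP rescue above about 67%, or every replicate alone reaching that limit (limit read from the data, passing the limit was not always enough); inconclusive means no clear call, values can overlap the other calls; inactive means mean under the limit and some replicate under it.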

Test: protection of differentiated C2C12 cells from simvastatin – single point, plate reader, primary screen (AID 602340);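 further: myotubes were challenged with 10 µM simvastatin during compound exposure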
Conditions: C2C12 myotubes + simvastatin, ATP luminescence, 48 h; at 7.49 µM; active compounds read high; scaled: DMSO 0, geranylgeraniol control 100

Compared with O=C(O)CC(Cn1cnnn1)c1ccccc1 (configuration not stated), CCOc1ccc(C(CC(=O)O)n2cnnn2)cc1OC (configuration not stated) is lower in rescue of ATP level: 7.4% for the first, 5.44% for the second.

Going from O=C(Nc1cccc(Cl)c1)N[C@H]1CC[C@H](CCNC(=O)C2CCOCC2)O[C@H]1CO to O=C(CN1CCOCC1)N[C@@H]1CC[C@H](CCNS(=O)(=O)c2ccccc2F)O[C@H]1CO, the rescue of ATP level rises from -25.3% to 14.2%.

Compared with C[C@@H]1CCCCO[C@@H](CN(C)S(C)(=O)=O)[C@@H](C)CN([C@@H](C)CO)C(=O)c2cc(NS(=O)(=O)c3ccc(Cl)cc3)ccc2O1, C[C@@H]1CCCCO[C@H](CN(C)S(C)(=O)=O)[C@@H](C)CN([C@H](C)CO)C(=O)c2cc(NS(=O)(=O)c3ccc(Cl)cc3)ccc2O1 is lower in rescue of ATP level: 7.9% for the first, -21.9% for the second.

First: C[C@@H]1CCCCO[C@H](CN(C)C(=O)Nc2cccc3ccccc23)[C@@H](C)CN([C@H](C)CO)C(=O)c2cc(NS(=O)(=O)c3cccs3)ccc2O1
Second: C[C@@H]1CCCCO[C@H](CN(C)C(=O)Nc2cccc3ccccc23)[C@H](C)CN([C@H](C)CO)C(=O)c2cc(NS(=O)(=O)c3cccs3)ccc2O1
The rescue of ATP level of the first is lower: -12.1% for the first, 28.4% for the second.

Compared with C[C@@H]1CCCCO[C@H](CN(C)C(=O)Nc2cccc3ccccc23)[C@@H](C)CN([C@H](C)CO)C(=O)c2cc(NC(=O)Nc3ccc4c(c3)OCO4)ccc2O1, C[C@H]1CCCCO[C@H](CN(C)C(=O)Nc2ccccc2)[C@@H](C)CN([C@@H](C)CO)C(=O)c2cc(NC(=O)Nc3ccc4c(c3)OCO4)ccc2O1 is higher in rescue of ATP level: -47.9% for the first, -0.0505% for the second.

Compared with C[C@@H]1CCCCO[C@@H](CN(C)Cc2ccc3c(c2)OCO3)[C@H](C)CN([C@@H](C)CO)C(=O)c2cc(NS(C)(=O)=O)ccc2O1, C[C@@H]1CCCCO[C@@H](CN(C)Cc2ccc(Cl)c(Cl)c2)[C@@H](C)CN([C@@H](C)CO)C(=O)c2cc(NS(C)(=O)=O)ccc2O1 is lower in rescue of ATP level: -0.957% for the first, -1.95% for the second.

First: C[C@H](NC(=O)C[C@@H]1CC[C@@H]2[C@H](COC[C@@H](O)CN2Cc2cc(F)ccc2F)O1)c1ccccc1
Second: CCCNC(=O)C[C@H]1CC[C@H]2[C@@H](COC[C@H](O)CN2C(=O)Nc2c(C)noc2C)O1
The rescue of ATP level of the first is higher: 6.87% for the first, 5.16% for the second.

Going from CN1[C@@H]2c3ccc(C4=CCCCC4)c(=O)n3C[C@H]1[C@H](CO)[C@H]2C(=O)NCc1ccc(F)cc1 to Cc1noc(C)c1NC(=O)N(C)C[C@@H]1Oc2ccc(NS(=O)(=O)c3ccc(F)cc3)cc2CC(=O)N([C@@H](C)CO)C[C@H]1C, the rescue of ATP level falls from 12.7% to -7.19%.

Going from C[C@H]1CN([C@@H](C)CO)C(=O)c2cc(C#CC3CCCC3)cnc2O[C@H]1CN(C)C(=O)c1ccncc1 to C[C@H]1CN([C@@H](C)CO)S(=O)(=O)c2ccc(C#CC3CCCC3)cc2O[C@@H]1CN(C)C(=O)c1cccc(F)c1, the rescue of ATP level rises from -53.3% to -41%.

Going from CO[C@@H]1CN(C)C(=O)c2cc(NC(=O)Nc3cc(F)ccc3F)ccc2OC[C@@H](C)N(C)C[C@H]1C to CO[C@@H]1CN(C)C(=O)c2cc(NC(=O)NC(C)C)ccc2OC[C@@H](C)N(CC2CC2)C[C@@H]1C, the rescue of ATP level rises from -33.7% to 3.47%.

First: CNC(=O)C[C@H]1CC[C@H]2[C@H](COc3ccc(NC(=O)c4cc(C)on4)cc3C(=O)N2C)O1
Second: CCCNC(=O)N1C[C@H](C)[C@@H](OC)CN(C)C(=O)c2ccc(NS(C)(=O)=O)cc2OC[C@@H]1C
The rescue of ATP level of the first is higher: 7.63% for the first, -0.593% for the second.

First: COc1ccccc1NC(=O)N1C[C@H]2[C@@H](c3ccccc31)[C@H](CO)N2Cc1ccc2c(c1)OCO2
Second: Cc1ccccc1-n1c(SCC(=O)Nc2cccc3ccccc23)nc(O)cc1=O
The rescue of ATP level of the first is higher: 46.6% for the first, 7.58% for the second.

Compared with COc1ccc(OC)c(-c2csc(-c3cccs3)n2)c1, COc1cccc(NC(=O)CN(C)C(=O)/C=C/c2cn(-c3ccccc3)nc2-c2cccs2)c1 is higher in rescue of ATP level: -1.11% for the first, -0.997% for the second.

First: O=C(N[C@@H]1CC[C@H](CCn2cc(-c3ccccn3)nn2)O[C@@H]1CO)c1ccccc1
Second: COc1ccccc1-c1cn(CC[C@H]2CC[C@@H](NC(=O)Cc3ccccn3)[C@@H](CO)O2)nn1
The rescue of ATP level of the first is lower: 0.826% for the first, 5.82% for the second.

First: C[C@H](CO)N1C[C@H](C)[C@H](CN(C)C(=O)C2CCOCC2)Oc2ncc(-c3ccccc3)cc2C1=O
Second: CC(C)NC(=O)N(C)C[C@@H]1Oc2ncc(-c3ccc(C(=O)N(C)C)cc3)cc2C(=O)N([C@H](C)CO)C[C@H]1C
The rescue of ATP level of the first is lower: -10.6% for the first, -0.478% for the second.

First: CCOC(=O)c1c(NC(=O)CSc2nnc(CN3CCOCC3)n2C)sc2c1CCCC2
Second: CCOC(=O)c1c(NC(=O)CSc2cn(CC)c3ccccc23)sc2c1CCC2
The rescue of ATP level of the first is lower: -1.41% for the first, 15.7% for the second.

Going from O=C(C[C@@H]1C=C[C@H](NC(=O)Nc2ccc(C(F)(F)F)cc2)[C@H](CO)O1)NCc1cccc(F)c1 to CCN(CC(=O)NC(=O)NCc1ccccc1)Cc1nc2ccccc2c(=O)[nH]1, the rescue of ATP level falls from 18.6% to -7.59%.

First: CCOCCCN1C(=O)C2C(C(=O)Nc3ccc(OCC)cc3)C3C=CC2(O3)C1C(=O)NC1CCCCC1 (configuration not stated)
Second: Cc1ccc(S(=O)(=O)NCC(=O)N(CC(=O)NC2CCCCC2)Cc2ccco2)cc1
The rescue of ATP level of the first is lower: 9.74% for the first, 13.6% for the second.

Going from CC(C)COC(=O)C1C2C=CC3(CN(C(C)c4ccc(Br)cc4)C(=O)C13)O2 (configuration not stated) to C/C=C/c1ccc([C@@H]2[C@@H](CO)N(C(=O)CC)[C@H]2CN(C)C(=O)C2CC2)cc1, the rescue of ATP level rises from 4.94% to 7.07%.

First: Cc1ccc(NC(=O)C(=O)NCc2ccco2)c(C)c1
Second: Cc1cc(C)n2nc(SCC(=O)NC(=O)NCc3ccco3)nc2n1
The rescue of ATP level of the first is higher: 9.27% for the first, -3.52% for the second.

Compared with Cc1ccc(S(=O)(=O)N(CC(O)CN2CCCCC2)c2cccc([N+](=O)[O-])c2)cc1 (configuration not stated), Cc1cccc(N(CC(O)CN(C)C)S(=O)(=O)c2ccccc2)c1 (configuration not stated) is lower in rescue of ATP level: 5.45% for the first, -10.1% for the second.

Going from Cn1c(SCC(=O)Nc2ccc(Cl)cc2)nc(O)cc1=O to CCn1nnnc1SCC(=O)Nc1ccc(N(C)C)cc1, the rescue of ATP level falls from 21.6% to -19%.

Going from CN(CC(=O)NC1CCCCC1)S(=O)(=O)c1cccc2cccnc12 to C[C@H]1CCCCO[C@H](CN(C)Cc2ccccc2)[C@@H](C)CN([C@@H](C)CO)C(=O)c2cc(NS(C)(=O)=O)ccc2O1, the rescue of ATP level rises from -5.41% to 0.662%.

First: O=C(C[C@H]1CC[C@@H]2NC[C@H](O)COC[C@H]2O1)NCCN1CCCCC1
Second: CCCNC(=O)N[C@@H]1CC[C@@H](CCn2cc(C3CC3)nn2)O[C@@H]1CO
The rescue of ATP level of the first is lower: -1.01% for the first, 4.61% for the second.

Compared with C[C@@H]1CN([C@@H](C)CO)C(=O)Cc2cc(NS(=O)(=O)c3ccc(Cl)cc3)ccc2O[C@H]1CN(C)C(=O)Nc1cccc2ccccc12, CC(C)CC#Cc1cnc2c(c1)C(=O)N([C@@H](C)CO)C[C@H](C)[C@@H](CN(C)S(=O)(=O)c1cn(C)cn1)O2 is lower in rescue of ATP level: 25% for the first, -12.3% for the second.

Going from N#CCC(=O)Nc1ccc(C(=O)OCC(=O)Nc2sc3c(c2C#N)CCCC3)cc1 to CCOc1ccc(NC(=O)c2ccc(NC(=O)COC(=O)c3ccc(NC(=O)CC#N)cc3)cc2)cc1, the rescue of ATP level falls from 4.12% to -8.99%.

Compared with O=c1c2c(nc3n1CCCCC3)sc1c(O)cccc12, Cc1cc(=O)n2c3c(cccc13)CCC2 is lower in rescue of ATP level: 6.49% for the first, 0.243% for the second.

Going from CCCC(=O)N(CCc1ccccc1)Cc1nc2ccccc2c(=O)[nH]1 to CCOC(=O)c1c(-c2ccc(C)cc2C)csc1NC(=O)CSc1nnnn1C, the rescue of ATP level rises from 4.48% to 8.4%.

In the case of O=C(O)CC(c1ccccc1)n1cnnn1 (configuration not stated), the rescue of ATP level is reported as 86% (active).
With C[C@H](CO)N1C[C@H](C)[C@H](CN(C)C(=O)Nc2cccc3ccccc23)OCCCC[C@H](C)Oc2ccc(NC(=O)Nc3ccc4c(c3)OCO4)cc2C1=O the rescue of ATP level was 90.3% (active).
For C[C@H]1CCCCO[C@@H](CN(C)C(=O)Nc2cccc3ccccc23)[C@@H](C)CN([C@@H](C)CO)C(=O)c2cc(NS(=O)(=O)c3ccc(Cl)cc3)ccc2O1, the rescue of ATP level was 125% (active).
For C[C@@H]1CCCCO[C@@H](CN(C)Cc2ccc(Cl)c(Cl)c2)[C@H](C)CN([C@@H](C)CO)C(=O)c2cc(NS(C)(=O)=O)ccc2O1, the rescue of ATP level was 98% (active).
In the case of C[C@@H]1CCCCO[C@@H](CN(C)S(C)(=O)=O)[C@H](C)CN([C@@H](C)CO)C(=O)c2cc(NS(=O)(=O)c3ccc(F)cc3)ccc2O1, the rescue of ATP level is reported as 132% (active).
With COc1cccc(C(=O)n2ccc(-c3cccs3)n2)c1 the rescue of ATP level was 132% (active).
In the case of CCOC(=O)c1c(NC(=O)CSc2nnc(C)c(=O)[nH]2)sc2c1CCC2, the rescue of ATP level is reported as 131% (active).
In the case of CCOC(=O)CN1CC23C=CC(O2)C(C(=O)Nc2ccc(F)cc2)C3C1=O (configuration not stated), the rescue of ATP level is reported as 97% (active).
With Cc1ccc(SCC(=O)NC(=O)NCc2ccco2)c(C)c1 the rescue of ATP level was 95.8% (active).
With O=S(=O)(c1ccccc1)N(CC(O)CN1CCCCC1)c1ccccc1 (configuration not stated) the rescue of ATP level was 152% (active).
With CC(C)Cn1c(SCC(=O)Nc2ccc(Cl)cc2F)nc(O)cc1=O the rescue of ATP level was 95.3% (active).
With Cc1ccc(S(=O)(=O)N(C)CC(=O)NC2CCCC2)cc1 the rescue of ATP level was 96.1% (active).
In the case of CC(C)NC(=O)NC(=O)COC(=O)c1ccc(NC(=O)CC#N)cc1, the rescue of ATP level is reported as 113% (active).
In the case of Cc1cccc2c(=O)n3c(nc12)CCCCC3, the rescue of ATP level is reported as 66.7% (active).
With O=C(c1ccco1)N(Cc1nc2ccccc2c(=O)[nH]1)C1CCCC1 the rescue of ATP level was 69.1% (active).
For CCn1nnnc1SCC(=O)c1ccc(C)cc1C, the rescue of ATP level was 122% (active).
